# What was measured:
# Experiment in all cases: yeast three-hybrid, YBZ-1, SC-Leu-His + 0.5 mM 3-AT, 4 days
# Details in all cases: tags: N-Gal4 AD-HA kept; label: inside an RPR1-promoter hybrid RNA with tandem MS2 sites; ssRNA
# PUM1 PUF domain R3-LWR = PUM1 PUF domain R3-LWR (Homo sapiens, UniProt Q14671 828-1176, C935L;R936W;Q939R)
# Summary of the method: (§1)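 The interaction score is the log change in variant frequency from input to selection. Scores were computed in log2 with a pseudocount of 1 for absent variants, using Illumina sequencing of PCR-amplified repeat regions. The input came from four days on SC-Leu and the selection from four days on SC-Leu-His + 0.5 mM 3-AT. The cells were strain YBZ-1 (LexA–MS2 coat fusion, HIS3 reporter) co-expressing Pumilio-1 PUF domain libraries and matching RNA elements from a centromeric plasmid.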
# PUM1 PUF domain R3-LWA = PUM1 PUF domain R3-LWA (Homo sapiens, UniProt Q14671 828-1176, C935L;R936W;Q939A)
# Sequence of PUM1 PUF domain R3-LWA (Q14671 828-1176 C935L/R936W/Q939A): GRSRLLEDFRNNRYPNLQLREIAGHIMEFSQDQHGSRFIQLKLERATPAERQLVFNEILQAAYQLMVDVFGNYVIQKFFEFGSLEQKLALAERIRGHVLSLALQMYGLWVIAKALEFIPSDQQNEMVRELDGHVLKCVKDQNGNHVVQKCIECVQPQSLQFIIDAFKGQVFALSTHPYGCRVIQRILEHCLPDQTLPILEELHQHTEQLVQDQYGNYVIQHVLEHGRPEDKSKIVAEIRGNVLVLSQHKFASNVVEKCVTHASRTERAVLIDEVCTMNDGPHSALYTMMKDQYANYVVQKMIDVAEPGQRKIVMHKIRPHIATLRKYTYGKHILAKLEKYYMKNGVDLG
# Summary of the method: as §1
# PUM1 PUF domain R3-GWA = PUM1 PUF domain R3-GWA (Homo sapiens, UniProt Q14671 828-1176, C935G;R936W;Q939A)
# Sequence of PUM1 PUF domain R3-GWA (Q14671 828-1176 C935G/R936W/Q939A): as the sequence (Q14671 828-1176 C935L/R936W/Q939A) above, with L108G counted along it
# Summary of the method: as §1
# PUM1 PUF domain R3-RRT = PUM1 PUF domain R3-RRT (Homo sapiens, UniProt Q14671 828-1176, C935R;Q939T)
# Sequence of PUM1 PUF domain R3-RRT (Q14671 828-1176 C935R/Q939T): as the sequence (Q14671 828-1176 C935L/R936W/Q939A) above, with L108R, W109R, A112T counted along it
# Summary of the method: as §1
# PUM1 PUF domain R7-RRW = PUM1 PUF domain R7-RRW (Homo sapiens, UniProt Q14671 828-1176, S1079R;N1080R;E1083W)
# Sequence of PUM1 PUF domain R7-RRW (Q14671 828-1176 S1079R/N1080R/E1083W): as the sequence (Q14671 828-1176 C935L/R936W/Q939A) above, with L108C, W109R, A112Q, S252R, N253R, E256W counted along it
# Summary of the method: as §1
# PUM1 PUF domain R1-KCS = PUM1 PUF domain R1-KCS (Homo sapiens, UniProt Q14671 828-1176, S863K;R864C;Q867S)
# Sequence of PUM1 PUF domain R1-KCS (Q14671 828-1176 S863K/R864C/Q867S): as the sequence (Q14671 828-1176 C935L/R936W/Q939A) above, with S36K, R37C, Q40S, L108C, W109R, A112Q counted along it
# Summary of the method: as §1
# PUM1 PUF domain R4-ARC = PUM1 PUF domain R4-ARC (Homo sapiens, UniProt Q14671 828-1176, N971A;H972R;Q975C)
# Sequence of PUM1 PUF domain R4-ARC (Q14671 828-1176 N971A/H972R/Q975C): as the sequence (Q14671 828-1176 C935L/R936W/Q939A) above, with L108C, W109R, A112Q, N144A, H145R, Q148C counted along it
# Summary of the method: as §1
# PUM1 PUF domain R5-FHS = PUM1 PUF domain R5-FHS (Homo sapiens, UniProt Q14671 828-1176, C1007F;R1008H;Q1011S)
# Sequence of PUM1 PUF domain R5-FHS (Q14671 828-1176 C1007F/R1008H/Q1011S): as the sequence (Q14671 828-1176 C935L/R936W/Q939A) above, with L108C, W109R, A112Q, C180F, R181H, Q184S counted along it
# Summary of the method: as §1
# PUM1 PUF domain R5-KER = PUM1 PUF domain R5-KER (Homo sapiens, UniProt Q14671 828-1176, C1007K;R1008E;Q1011R)
# Sequence of PUM1 PUF domain R5-KER (Q14671 828-1176 C1007K/R1008E/Q1011R): as the sequence (Q14671 828-1176 C935L/R936W/Q939A) above, with L108C, W109R, A112Q, C180K, R181E, Q184R counted along it
# Summary of the method: as §1
# PUM1 PUF domain R2-EWD = PUM1 PUF domain R2-EWD (Homo sapiens, UniProt Q14671 828-1176, N899E;Y900W;Q903D)
# Sequence of PUM1 PUF domain R2-EWD (Q14671 828-1176 N899E/Y900W/Q903D): as the sequence (Q14671 828-1176 C935L/R936W/Q939A) above, with N72E, Y73W, Q76D, L108C, W109R, A112Q counted along it
# Summary of the method: as §1
# Sequence of PUM1 PUF domain R3-LWR (Q14671 828-1176 C935L/R936W/Q939R): as the sequence (Q14671 828-1176 C935L/R936W/Q939A) above, with A112R counted along it
sequence,measurement,setting,value
GGCUAGAACUAGUGGAUCCCCCGGCGCCCGGCGGCUCGAGCCCGGGUAAGUGUAAUUAGUCUGCAUGCCGCCGGGCGCCAUGCCUGCAGGUCGACUCUAGAAAACAUG,binding signal,PUM1 PUF domain R3-LWR,4.17 log2 enrichment (interaction score)
same,binding signal,PUM1 PUF domain R3-LWA,4.71 log2 enrichment (interaction score)
same,binding signal,PUM1 PUF domain R3-GWA,1.14 log2 enrichment (interaction score)
same,binding signal,PUM1 PUF domain R3-RRT,3.01 log2 enrichment (interaction score)
GGCUAGAACUAGUGGAUCCCCCGGCGCCCGGCGGCUCGAGCCCGGGUAAGUUUAAAUAGUCUGCAUGCCGCCGGGCGCCAUGCCUGCAGGUCGACUCUAGAAAACAUG,binding signal,PUM1 PUF domain R7-RRW,4.75 log2 enrichment (interaction score)
GGCUAGAACUAGUGGAUCCCCCGGCGCCCGGCGGCUCGAGCCCGGGUAAGUGUAAAUUGUCUGCAUGCCGCCGGGCGCCAUGCCUGCAGGUCGACUCUAGAAAACAUG,binding signal,PUM1 PUF domain R1-KCS,4.89 log2 enrichment (interaction score)
GGCUAGAACUAGUGGAUCCCCCGGCGCCCGGCGGCUCGAGCCCGGGUAAGUGUACAUAGUCUGCAUGCCGCCGGGCGCCAUGCCUGCAGGUCGACUCUAGAAAACAUG,binding signal,PUM1 PUF domain R4-ARC,0.97 log2 enrichment (interaction score)
GGCUAGAACUAGUGGAUCCCCCGGCGCCCGGCGGCUCGAGCCCGGGUAAGUCUAAAUAGUCUGCAUGCCGCCGGGCGCCAUGCCUGCAGGUCGACUCUAGAAAACAUG,binding signal,PUM1 PUF domain R7-RRW,4.3 log2 enrichment (interaction score)
GGCUAGAACUAGUGGAUCCCCCGGCGCCCGGCGGCUCGAGCCCGGGUAAGUGUUAAUAGUCUGCAUGCCGCCGGGCGCCAUGCCUGCAGGUCGACUCUAGAAAACAUG,binding signal,PUM1 PUF domain R5-FHS,0.94 log2 enrichment (interaction score)
GGCUAGAACUAGUGGAUCCCCCGGCGCCCGGCGGCUCGAGCCCGGGUAAGUGUAAAUAGUCUGCAUGCCGCCGGGCGCCAUGCCUGCAGGUCGACUCUAGAAAACAUG,binding signal,PUM1 PUF domain R5-FHS,2.12 log2 enrichment (interaction score)
same,binding signal,PUM1 PUF domain R3-LWR,2.03 log2 enrichment (interaction score)
same,binding signal,PUM1 PUF domain R3-LWA,2.61 log2 enrichment (interaction score)
same,binding signal,PUM1 PUF domain R4-ARC,5.53 log2 enrichment (interaction score)
same,binding signal,PUM1 PUF domain R3-GWA,3.32 log2 enrichment (interaction score)
GGCUAGAACUAGUGGAUCCCCCGGCGCCCGGCGGCUCGAGCCCGGGUAAGUGUGAAUAGUCUGCAUGCCGCCGGGCGCCAUGCCUGCAGGUCGACUCUAGAAAACAUG,binding signal,PUM1 PUF domain R5-FHS,2.39 log2 enrichment (interaction score)
GGCUAGAACUAGUGGAUCCCCCGGCGCCCGGCGGCUCGAGCCCGGGUAAGUGUAAGUAGUCUGCAUGCCGCCGGGCGCCAUGCCUGCAGGUCGACUCUAGAAAACAUG,binding signal,PUM1 PUF domain R3-LWR,5.5 log2 enrichment (interaction score)
same,binding signal,PUM1 PUF domain R3-LWA,5.58 log2 enrichment (interaction score)
same,binding signal,PUM1 PUF domain R3-GWA,2.87 log2 enrichment (interaction score)
GGCUAGAACUAGUGGAUCCCCCGGCGCCCGGCGGCUCGAGCCCGGGUAAGUGUCAAUAGUCUGCAUGCCGCCGGGCGCCAUGCCUGCAGGUCGACUCUAGAAAACAUG,binding signal,PUM1 PUF domain R5-FHS,1.75 log2 enrichment (interaction score)
same,binding signal,PUM1 PUF domain R5-KER,2.91 log2 enrichment (interaction score)
GGCUAGAACUAGUGGAUCCCCCGGCGCCCGGCGGCUCGAGCCCGGGUAAGUGUAAAUCGUCUGCAUGCCGCCGGGCGCCAUGCCUGCAGGUCGACUCUAGAAAACAUG,binding signal,PUM1 PUF domain R1-KCS,4.55 log2 enrichment (interaction score)
GGCUAGAACUAGUGGAUCCCCCGGCGCCCGGCGGCUCGAGCCCGGGUAAGUGUAUAUAGUCUGCAUGCCGCCGGGCGCCAUGCCUGCAGGUCGACUCUAGAAAACAUG,binding signal,PUM1 PUF domain R4-ARC,1.56 log2 enrichment (interaction score)
GGCUAGAACUAGUGGAUCCCCCGGCGCCCGGCGGCUCGAGCCCGGGUAAGUGUAAAGAGUCUGCAUGCCGCCGGGCGCCAUGCCUGCAGGUCGACUCUAGAAAACAUG,binding signal,PUM1 PUF domain R2-EWD,9.68 log2 enrichment (interaction score)
